# This is one part of a sample in which hits are shown more often than they occur.
# miR-122 inh: miR-122 sensor activation; Huh7 psiCHECK-miR122 Renilla luciferase sensor, 48 h; activation, % at 12.5 µM; hit rate 0.14% among 340,000;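 active = mean activation of 30% or more, with every replicate also reaching 30%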;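 also: 0% = median of neutral control wells and 100% = median of positive control wells; higher luciferase signal means stronger suppression of miR-122 activity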
# * = called active by the depositor.
SMILES,miR-122 inh
C[C@H]1CN([C@@H](C)CO)C(=O)c2cc(-c3ccc(F)cc3)cnc2O[C@H]1CN(C)Cc1ccc(C(=O)O)cc1,-27
C[C@@H]1CN([C@@H](C)CO)S(=O)(=O)c2ccc(Br)cc2O[C@H]1CN(C)Cc1ccccn1,1
CC(C)NC(=O)N(C)C[C@@H]1Oc2cc(C3=CCCCC3)ccc2S(=O)(=O)N([C@@H](C)CO)C[C@@H]1C,1
C[C@H]1CN([C@@H](C)CO)C(=O)c2cc(-c3cccc(F)c3)cnc2O[C@@H]1CN(C)C(=O)C1CCOCC1,-3
COCC(=O)N(C)C[C@H]1Oc2ncc(/C=C/c3ccccc3)cc2C(=O)N([C@@H](C)CO)C[C@H]1C,8
CC(C)CC#Cc1ccc2c(c1)O[C@H](CN(C)C(=O)c1ccccc1)[C@H](C)CN([C@H](C)CO)S2(=O)=O,42*
c1cnc(N2CCN(Cc3c[nH]c4ccccc34)CC2)nc1,38*
C[C@H](CO)N1C[C@H](C)[C@H](CN(C)Cc2ccc(C(=O)Nc3ccccc3N)cc2)Oc2ccc(NC(=O)Nc3cccc4ccccc34)cc2CC1=O,-96
CC(=O)N(C)C[C@@H]1Oc2cc(C#CC3(O)CCCC3)ccc2S(=O)(=O)N([C@@H](C)CO)C[C@H]1C,3
COc1cccc(NS(=O)(=O)c2ccc(Br)s2)c1,-218
CO[C@H]1CN(C)C(=O)c2cc(NC(=O)NC(C)C)ccc2OC[C@@H](C)N(C(=O)NC(C)C)C[C@@H]1C,-1
COc1cccc(CNC(=O)C[C@H]2CC[C@@H]3[C@@H](COc4ccc(NC(C)=O)cc4C(=O)N3C)O2)c1,53*
C[C@@H]1CN([C@H](C)CO)C(=O)Cc2cc(NC(=O)Nc3cccc4ccccc34)ccc2O[C@@H]1CN(C)C(=O)NC1CCCCC1,-121
O=C(Nc1ccccc1F)N1C[C@H]2[C@@H](c3ccccc31)[C@@H](CO)N2C(=O)c1ccc(F)cc1,-240
O=S(=O)(Nc1cccc(-n2cnnn2)c1)c1cc(Br)ccc1Br,-108
C[C@@H]1CN([C@@H](C)CO)S(=O)(=O)c2ccc(C3=CCCCC3)cc2O[C@@H]1CN(C)C(=O)Nc1ccc2c(c1)OCO2,46*
COc1ccc(C#Cc2ccc3c(c2)O[C@H](CN(C)C)[C@@H](C)CN([C@H](C)CO)S3(=O)=O)cc1,-7

# Bioassay records as filed in PubChem BioAssay.
